Out of some 2,100 compounds screened, about 320 (15%) were called active. Roughly 52% stayed inconclusive and do not appear here. Some of the results follow. Unmarked numbers belong to inactive results. Calls follow the shape of the dose curve; as a rule, active = well fitted cell-killing curve with a large enough effect; inconclusive = small, poorly fitted or top-dose-only effect, or effect the other way; inactive = flat fitted curve, though single readings scatter.
assay: Viability Counterscreen for CMV-Luciferase Assay of Inhibitors of ATXN expression; conditions: HEK-293 CMV-luciferase cells viability, protease fluorescence, 24 h; series mostly up to 57.5 µM; also: nearly all actives have a fitted effect of over 55% in size
From the text: PI: Daniel Scoles Ph.D. University of Utah School of Medicine, Salt Lake City, Utah MLPCN Grant: NS073009 Spinocerebellar ataxia type 2 (SCA2) is a multisystem neurodegenerative disease caused by a dominantly acting mutation leading to expansion of a polyQ domain in the ataxin-2 protein (ATXN2). SCA2 patients develop progressive ataxia and later lose function in other neuronal systems. Prominent parkinsonian signs develop in some patients. Like many neurodegenerative disorders, no symptomatic or disease-modifying treatments are known. The primary objective of the proposed research is to identify compounds inhibiting ATXN2 expression and to test them for efficacy in SCA2 mouse models. We have developed a cell-based assay paired with an in vivo mouse model using identical luciferase expression constructs. This approach takes advantage of an ATXN2-luciferase transgene, with the luciferase gene flanked by the upstream and downstream portions of the ATXN2 gene. Here we describe a 5-7 dose quantitative high thoroughput screen (qHTS) for compounds lowering ATXN2 expression. We screened the NIH Molecular Libraries Small Molecule Repository (MLSMR) and NCGC's mechanistically annotated (MIPE) and drug repurposing (NPC) collections of compounds for lowering expression of an ATXN2-luciferase reporter in HEK-293 cells. The assay is a multiplexed cell viability assay to ensure target reduction in the absence of cytotoxicity. Secondary qHTS assays included a CMV-luciferase reporter expressed in HEK-293 cells as well as a biochemical assay using recombinant luciferase to detect inhibitors of the reporter enzyme. Compounds that inhibit ATXN2 expression but is not cytotoxic were selected for confirmatory and secondary screens.
PROTOCOL TABLE (as described by Inglese J, Shamu CE and Guy RK. 2007) SEQUENCE No. (e.g., 1, 2, 3, etc.); […] (e.g., Cells, Incubation, Reagent, etc.); VALUE; DESCRIPTION. 1; Cells; 4 uL; white, solid bottom, 1536-well Greiner assay plate. 2; Incubation; 2 hr; 37 degree C in 5% humidified CO2. 3; Compounds; 23 nL; Kalypsis pintool (Wako USA) equipped with a 1536-well pin head. 4; Incubation; 24 hr; 37 degree C in 5% humidfified CO2. 5; Reagent; 1 uL; Gly-Phe-7-Amino-4-trifluoromethylcoumarin. 6; Incubation; 30 min; 37 degree C in 5% humidfified CO2. 7; Detection; Fluorescence; Viewlux plate reader (PerkinElmer). 8; Reagent; 3 uL; SteadyGlo luciferase solution (Promega). 9; Incubation; 5 min; room temperature. 10; Detection; Luminescence; ViewLux plate reader (PerkinElmer). NOTES (numbers refer to Sequence numbers above) 1. HEK-293 cells expressing CMV-luciferase reporter (designated as SC cells) were suspended in phenol-red free DMEM and dispensed in assay plates using a Multidrop Combi dispenser (Thermo Fisher Scientific). 2. Assay plates were incubated. Evaporation was prevented by covering assay plates with metal lids containing holes to allow gas diffusion. 3. Compounds were added in a dose response manner with the final concentrations of 57, 11.4, 2.28, 0.46, 0.091, 0.018, 0.0037 uM. Vehicle-only plates, with DMSO being pin-transferred to columns 5-48, were inserted uniformly at the beginning and the end of each library to monitor and record any shifts in assay performance. 5. 125 uM Gly-Phe-7-Amino-4-trifluoromethylcoumarin (MP Biomedicals) working concentration was used at a final concentration of 25 uM. 7. To assess cell viability; the assay plates were read using the ViewLux high-throughput CCD imager (PerkinElmer), wherein single end-point fluorescence measurement was acquired (excitation 405/10; emission 540/25 nm). 8. Detection reagent SteadyGlo Luciferase (Promega) was added to the assay plate. 10. Luminescence is then measured on the ViewLux imager equipped with a clear emission filter using a 2 sec exposure. […]
% is scaled to controls: 0 for no effect and ±100 for the full control effect; potency is read from the fitted curve at half-maximal effect.

SMILES | Potency | activity change, negative = cytotoxicity
CCCCN=C[C@]12CCC(O)CC1(O)CCC1[C@@H]2CC[C@]2(C)[C@H](C3C=CC(=O)O3)CCC12O (some centres not stated) | 1.78 µM (active) | –
COC(=O)C(O)(c1ccc(NC(=S)NC(=O)c2ccc(Cl)cc2Cl)c(C)c1)C(F)(F)F (configuration not stated) | – | 1.53% [at 11.4 µM]
CSCCC(c1nnnn1-c1c(C)cccc1C)N1CCC2(CC1)C(=O)NCN2c1ccccc1 (configuration not stated) | 28.2 µM (active) | –
C[C@@H]1C[C@@H]([C@H](O)CC2CC(=O)NC(=O)C2)C(=O)[C@@H](C)C1 | 1.78 µM (active) | –
CN1C(=O)NC(=O)/C(=C\C=C\c2ccccc2[N+](=O)[O-])C1=O | 7.94 µM (active) | –
COC12C(COC(N)=O)C3=C(C(=O)C(C)=C(N)C3=O)N1CC1C2N1C (configuration not stated) | 12.6 µM (active) | –
O=C(CSC1c2ccccc2-c2ccccc21)N/N=C/c1ccccc1O | 3.55 µM (active) | –
C[C@H]1CCC[C@H](O)CCCCCc2cc(O)cc(O)c2C(=O)O1 | – | -5.55% [at 11.4 µM]
Cc1ccc(/C=C2\C(=O)NC(=S)N(c3ccccc3F)C2=O)s1 | 3.98 µM (active) | –
C[C@]12CCC3C(CCC4=CC(O)CC[C@@]43/C=N/O)C1(O)CCC2C1=CC(=O)OC1 (some centres not stated) | 1.41 µM (active) | –
CCCCCOc1ccc(C)cc1CN(CCCl)CCCl | 22.4 µM (active) | –
CC(C)CNc1c2c(nc3ccccc13)CCC2 | – | -29.7% [at 11.4 µM]
COc1ccc(CC2C(=O)NC(C)C(=O)N(C)C3C(=O)N(C)C(Cc4ccc(O)c(c4)Oc4ccc(cc4)C3O)C(=O)NC(C)C(=O)NC(C)C(=O)N2C)cc1 (configuration not stated) | 0.355 µM (active) | –
Cc1cccc(C)c1-n1nnnc1C(c1cc2ccccc2o1)N1CCC(n2c(=O)[nH]c3ccccc32)CC1 (configuration not stated) | 7.94 µM (active) | –
COc1ccc(CC2NCC(O)C2OC(C)=O)cc1 (configuration not stated) | 0.282 µM (active) | –
CC12CCC3C(CCC4(O)CC(O)CCC34C=NO)C1(O)CCC2C1=COC(=O)C1 (configuration not stated) | 0.891 µM (active) | –
CCC(C)N1C(=O)/C(=C\c2cnc(N(C)C)nc2)C(=O)NC1=S (configuration not stated) | inactive | –
CN1C2CCC1/C(=C/c1ccccn1)C(=O)/C2=C\c1ccccn1 | 0.708 µM (active) | –
CC1OC(OC2C(O)CC(OC3C(O)CC(OC4CCC5(C)C(CCC6C5CCC5(C)C(C7=CC(=O)OC7)C(O)CC65O)C4)OC3C)OC2C)CC(O)C1O (configuration not stated) | 0.251 µM (active) | –
O=C(Nc1ccc(OC(=O)N2CCCCC2)cc1)N1CCOCC1 | inactive | –
CC12CCC(O)CC1CCC1C2CCC2(C)C(C3=CC(=O)OC3)C(O)CC12O (configuration not stated) | 7.94 µM (active) | –
CC(=O)OC1CC2(O)C3CCC4CC(O)CCC4(C)C3CCC2(C)C1C1=CC(=O)OC1 (configuration not stated) | 0.501 µM (active) | –
CCC(C)(O)C(=O)OC1C(=O)OC2CC3C(C)=CC(=O)C(O)C3(C)C3C4(O)OCC23C1C(C)C4O (configuration not stated) | 0.316 µM (active) | –
c1ccc2sc(N3CCNCC3)nc2c1 | inactive | –
COc1cccc2c1C(=O)c1c(O)c3c(c(O)c1C2=O)CC(O)(C(C)=NO)CC3OC1CC(N)C(O)C(C)O1 (configuration not stated) | 14.1 µM (active) | –
C=CCCC[C@@H]1OC(=O)CNC(=O)C([C@@H](C)CC)NC(=O)[C@@H]2CCCN2C(=O)C([C@@H](C)CC)OC(=O)[C@H](Cc2ccccc2)N(C)C(=O)[C@H](C(C)C)NC(=O)C1(C)C (some centres not stated) | 3.55 µM (active) | –

SMILES | Potency | activity change, negative = cytotoxicity
N[C@@H](Cc1ccc(N(CCCl)CCCl)cc1)C(=O)O | 12.6 µM (active) | –
COC1C(O)C(C)OC(OC2C(Oc3cccc4c(O)c5c(=O)oc6ccc(C)c7c(=O)oc(c34)c5c67)OC(C)C(O)C2O)C1O (configuration not stated) | – | 7.77% [at 11.4 µM]
CCCCCCC(=O)N/N=C/c1c(O)n(CCc2ccccc2)c(=O)[nH]c1=O | 8.91 µM (active) | –
Oc1c(Cl)cccc1Cc1cc(Cl)cc(Cl)c1O | 15.8 µM (active) | –
CC(=NCCc1c[nH]c2ccccc12)c1c(O)n(Cc2ccccc2)c(=O)[nH]c1=O | inactive | –
COC(=O)c1nc(-c2ccc3c(n2)C(=O)C(N)=C(OC)C3=O)c(N)c(-c2ccc(OC)c(OC)c2O)c1C | 20 µM (active) | –
CCCCCn1c(=O)c(C(=O)NCc2ccccn2)c(O)c2ccccc21 | – | -15.5% [at 11.4 µM]
CCC1(OC(=O)CN)C(=O)OCc2c1cc1n(c2=O)Cc2cc3ccccc3nc2-1 (configuration not stated) | – | 14.6% [at 11.4 µM]
c1ccc(CNc2c3c(nc4ccccc24)CCC3)cc1 | inactive | –
O=c1[nH]c2ccccc2n1C1CCN(C(CCc2ccccc2)c2nnnn2C2CCCC2)CC1 (configuration not stated) | 11.2 µM (active) | –
C[C@@H]1O[C@@H](O[C@@H]2C=C3CC[C@@H]4C(CC[C@]5(C)[C@@H](c6ccc(=O)oc6)CC[C@]45O)[C@@]3(C)CC2)[C@H](O)[C@H](O)[C@H]1O (some centres not stated) | 8.91 µM (active) | –
COc1ccc(CCNCc2ccc(F)cc2)cc1OC | – | -21.2% [at 11.4 µM]
O=C1NC(=O)C2(CCCc3ccc(N(CCCl)CCCl)cc32)N1 (configuration not stated) | 11.2 µM (active) | –
C[C@H]1CCC[C@@H](O)CCC/C=C/c2cc(O)cc(O)c2C(=O)O1 | 1.58 µM (active) | –
Cc1ccc(-c2nc(N(C)C3CCN(C)CC3)c3ccccc3n2)cc1 | inactive | –
O=C1NC(=O)N(CCc2ccc(F)cc2)C(=O)/C1=C/C=C/c1ccccc1 | 7.94 µM (active) | –
C1=NCCc2c1[nH]c1ccccc21 | – | 1.29% [at 11.4 µM]
O=C(NN=Cc1ccc(N(CCCl)CCCl)cc1)c1cc(=O)[nH]c(=O)[nH]1 | inactive | –
COc1ccc2c(c1)C(c1ccc(N(CCCl)CCCl)cc1)=NCC2 | inactive | –
O=[N+]([O-])c1oc2ccc3ccccc3c2c1CCO | 20 µM (active) | –
CC1CC(C)CC(C)C(O)C(C#N)=CC=CCC(C2CCCC2C(=O)O)OC(=O)CC(O)C(C)C1 (configuration not stated) | 0.398 µM (active) | –
CC[C@@]1(O)C(=O)OCc2c1cc1n(c2=O)Cc2cc3c(NC(=O)CN)cccc3nc2-1 | – | 25.7% [at 11.4 µM]
C[C@]12CC[C@H](O)C[C@H]1CC[C@@H]1[C@@H]2CC[C@]2(C)[C@@H](C3=CC(=O)OC3)CC[C@]12O | 0.794 µM (active) | –
C[C@H]1[C@@H](OS(=O)(=O)O)C[C@@H]2C[C@H]([C@@H](O)c3cc(=O)[nH]c(=O)[nH]3)NC3=NC[C@H]1N32 | 12.6 µM (active) | –
CCCCCCC(=O)N/N=C/c1c(O)n(CCCC)c(=S)[nH]c1=O | inactive | –
CC(C)(C)n1nnnc1C(CCc1ccccc1)N1CCC(n2c(=O)[nH]c3ccccc32)CC1 (configuration not stated) | 20 µM (active) | –

Reference: PubChem BioAssay AID1745849 (National Center for Advancing Translational Sciences (NCATS), 2022)
